This is an account of results in PubChem BioAssay AID1347420 (Sanford-Burnham Center for Chemical Genomics, 2020).

SMILES strings stand for the structures. Several values for one entry are separate records, joined by “and”; a condition that tells them apart may be missing. Equal values may be shown once. About 980 (75%) of roughly 1,300 compounds were called active. About 4% were inconclusive and are not listed. Some of the results follow. A number with no mark means an inactive call.

The target of this assay is Sulfhydryl oxidase 1 (Homo sapiens) (UniProt O00391). Description: inhibition of human sulfhydryl oxidase QSOX1 – biochemical, HyperBlu H2O2 luminescence, HTS, primary screen (AID 1347420). Note: values above 100% were filed as inconclusive. Conditions: recombinant QSOX1, HyperBlu H2O2 luminescence; at 12.5 µM; hits give high values; active = any value above zero.
Sulfhydryl oxidase 1 (Homo sapiens), sequence (O00391 whole entry, looked up): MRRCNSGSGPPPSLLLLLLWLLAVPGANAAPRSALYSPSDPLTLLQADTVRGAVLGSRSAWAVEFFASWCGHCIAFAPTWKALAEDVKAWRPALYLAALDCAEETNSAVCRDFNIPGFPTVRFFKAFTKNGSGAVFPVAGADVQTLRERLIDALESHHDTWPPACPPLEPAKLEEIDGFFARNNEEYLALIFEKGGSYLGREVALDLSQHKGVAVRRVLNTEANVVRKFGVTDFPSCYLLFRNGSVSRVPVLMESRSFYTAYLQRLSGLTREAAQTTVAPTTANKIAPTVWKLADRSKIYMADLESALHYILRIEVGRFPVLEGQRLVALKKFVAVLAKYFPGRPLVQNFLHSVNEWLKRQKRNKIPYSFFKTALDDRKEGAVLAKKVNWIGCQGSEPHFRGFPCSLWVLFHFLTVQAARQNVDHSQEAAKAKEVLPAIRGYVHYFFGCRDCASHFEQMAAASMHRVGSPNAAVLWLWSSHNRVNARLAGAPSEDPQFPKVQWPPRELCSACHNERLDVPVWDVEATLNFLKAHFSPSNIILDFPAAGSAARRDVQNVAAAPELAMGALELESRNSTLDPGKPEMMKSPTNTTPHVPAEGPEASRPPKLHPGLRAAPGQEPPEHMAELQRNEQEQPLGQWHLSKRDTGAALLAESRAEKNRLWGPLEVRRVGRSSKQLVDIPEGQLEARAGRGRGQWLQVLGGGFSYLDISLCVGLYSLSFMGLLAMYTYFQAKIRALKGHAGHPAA
For the molecule `CN(C)CCCN1c2ccccc2CCc2ccccc21`, the inhibition was 31.8% (active). In the case of `CCN1CCCC1CNC(=O)c1cc(S(N)(=O)=O)ccc1OC` (centres undefined) it was -11.2%; in that of `CC(C)(Sc1ccc(CCN(CCCCC2CCCCC2)C(=O)NC2CCCCC2)cc1)C(=O)O`, 3% (active); in that of `NCC1OC(O[C@@H]2[C@H](O)C(OC3C(O)C(N)CC(N)C3OC3OC(CO)C(O)C(O)C3N)O[C@@H]2CO)C(N)C(O)C1O` (some centres undefined), -0.2%.

For `O=c1onc2cnc3ccccc3n12`, the inhibition was 6.8% (active). In the case of `CCN(CC)CC#CCOC(=O)C(O)(c1ccccc1)C1CCCCC1` (centres undefined) it was 8.3% (active); in that of `CC(C)Cc1ccc([C@H](C)C(=O)O)cc1`, 5.1% (active); in that of `CCCn1c(=O)c2[nH]c(C3CCCC3)nc2n(CCC)c1=O`, 5.5% (active).

Take `CN(C)CC/C=C1\c2ccccc2COc2ccccc21`: the inhibition is 5% (active). With `CN(CC[C@@H](Oc1ccc(C(F)(F)F)cc1)c1ccccc1)CC(=O)O`, the inhibition is 21.6% (active). In the case of `COc1cc2c(c(OC)c1OC)-c1ccc(OC)c(=O)cc1[C@@H](NC(C)=O)CC2` it was -1%; in that of `CCCCCCCCCCCCCCC[C@H](O)[C@H](N)CO`, 18.5% (active).

Take `CN[C@H](CC(=O)O)C(=O)O`: the inhibition is 15.9% (active). Regarding `Cc1cc2c(cc1Cl)N(C(=O)Nc1ccnc3ccccc13)CC2`, the inhibition is 52.9% (active). With `Cc1ccc2c(c1)C(N1CCN(C)CC1)=Nc1cccnc1N2`, the inhibition is 42.7% (active). In the case of `Oc1ccc(/C=C/c2ccc(/C=C/c3ccc(O)cc3)c(Br)c2)cc1` it was -1.9%. `CC(C)CC(NP(=O)(O)O[C@@H]1O[C@@H](C)[C@H](O)[C@@H](O)[C@H]1O)C(=O)NC(Cc1c[nH]c2ccccc12)C(=O)O` (some centres undefined): the inhibition was 59.4% (active). In the case of `CC(CCc1ccccc1)NCC(O)c1ccc(O)c(C(N)=O)c1` (centres undefined) it was 12.9% (active); in that of `O=C(O)COCCN1CCN(C(c2ccccc2)c2ccc(Cl)cc2)CC1` (centres undefined), 6.6% (active); in that of `CCN(CC)CCNC(=O)c1ccc(NC(C)=O)cc1`, -4.7%. Consider `Cc1ccc(S(=O)(=O)N[C@@H](Cc2ccccc2)C(=O)CCl)cc1`, for which the inhibition is 4% (active). With `CCc1cccc2c3c([nH]c12)C(CC)(CC(=O)O)OCC3` (centres undefined), the inhibition was -6%.

With `Cn1cnc([N+](=O)[O-])c1Sc1ncnc2nc[nH]c12`, the inhibition was 19.5% (active). In the case of `C1COC(NC(C2CC2)C2CC2)=N1`, the inhibition was -6.7%.

For the molecule `NC(C(=O)N[C@@H]1C(=O)N2C(C(=O)O)=C(Cl)CS[C@H]12)c1ccccc1` (some centres undefined), the inhibition is 23.8% (active).

Take `NC(CCCP(=O)(O)O)C(=O)O` (centres undefined): the inhibition is 4% (active).

`O=P(O)(O)C(Cl)(Cl)P(=O)(O)O`: the inhibition is -4.1%. As for `O=c1[nH]c(=S)[nH]c(-c2ccccc2)c1Cc1c(O)ccc2ccccc12`, the figure is 55.9% (active); as for `S=C(Nc1ccccc1)Nc1nccs1`, 35.5% (active); as for `CC(=O)O[C@]1(C(C)=O)CC[C@H]2[C@@H]3C=C(Cl)C4=CC(=O)[C@@H]5C[C@@H]5[C@]4(C)[C@H]3CC[C@@]21C`, -5.1%. In the case of `CC1=C(CC(=O)O)c2cc(F)ccc2/C1=C\c1ccc(S(C)(=O)=O)cc1` it was 13.7% (active).

With `NC(N)=NC(=O)c1nc(Cl)c(N2CCCCCC2)nc1N`, the inhibition was 24.3% (active). As for `CC(CCc1ccc(O)cc1)NCCc1ccc(O)c(O)c1` (centres undefined), the figure is 83.4% (active); as for `CN/C(=C\[N+](=O)[O-])NCCSCc1ccc(CN(C)C)o1`, 14.5% (active).

For the molecule `CNC(=O)Oc1ccc2c(c1)[C@]1(C)CCN(C)[C@@H]1N2C`, the inhibition is 17.7% (active). With `COc1cc2nc(N3CCN(C(=O)c4ccco4)CC3)nc(N)c2cc1OC`, the inhibition was 5.9% (active). Regarding `N=c1nc(N2CCCCC2)cc(N)n1O`, the inhibition was 1.6% (active).

`NC1(C(=O)O)CCc2cc(C(=O)O)ccc21` (centres undefined): the inhibition is 11.9% (active). In the case of `NC1CCN(O)C1=O` (centres undefined), the inhibition was 30% (active). As for `Brc1c(Br)c(Br)c2[nH]cnc2c1Br`, the figure is 18.9% (active); as for `CCCN(CCC)C(=O)C(CCC(=O)O)NC(=O)c1ccccc1` (centres undefined), 12% (active).

For `O=C(O)CN(CCN(CC(=O)O)CC(=O)O)CCN(CC(=O)O)CC(=O)O`, the inhibition is 25.6% (active). In the case of `Cc1cc(Cn2cnc3c2C[C@@H](C(=O)O)N(C(=O)C(c2ccccc2)c2ccccc2)C3)ccc1N` it was 29.8% (active); in that of `O=c1[nH]c2cc(C(F)(F)F)ccc2n1-c1cc(C(F)(F)F)ccc1O`, 11.5% (active); in that of `CC(=O)N[C@@H](Cc1c[nH]c2ccccc12)C(=O)OCc1cc(C(F)(F)F)cc(C(F)(F)F)c1`, 4.9% (active). Consider `O=C1NCc2c1c1c3ccccc3[nH]c1c1[nH]c3ccccc3c21`, for which the inhibition was 13.3% (active). `Cc1c(OCC(F)(F)F)ccnc1CS(=O)c1nc2ccccc2[nH]1` (centres undefined): the inhibition was 2.3% (active). `CCN(CC)CCOC(=O)C1(C2CCCCC2)CCCCC1`: the inhibition is 28.2% (active). In the case of `Cc1ccccc1/C=C/C1=NCCN1` it was -1.6%; in that of `Nc1ncnc2c1ncn2C1CCCO1` (centres undefined), -13.6%; in that of `O=C1CCC(c2ccc(-n3ccnc3)cc2)=NN1`, 10% (active). `COc1ccc(Cl)cc1C(=O)NCCc1ccc(S(=O)(=O)NC(=O)NC2CCCCC2)cc1`: the inhibition was 7.7% (active).

`Nc1ccc(S(=O)(=O)Nc2ccnn2-c2ccccc2)cc1`: the inhibition was 27.9% (active). As for `NC(N)=NC(=O)Cc1c(Cl)cccc1Cl`, the figure is 16.4% (active).

On to `O=C(O)/C=C/C(O)c1ccc(Cl)cc1` (centres undefined), for which the inhibition is -40.2%. As to `COC(=O)[C@@H]1[C@H]2C[C@H]3c4[nH]c5ccccc5c4CCN3C[C@@H]2CC[C@@H]1O`, the inhibition was -38.2%. Take `N[C@H](CCCP(=O)(O)O)C(=O)O`: the inhibition is 13.7% (active).

For the molecule `CC(C)NCC(O)COc1cccc2[nH]ccc12` (centres undefined), the inhibition was 8% (active). In the case of `CCN(CC)C(=O)c1ccc(O)c(OC)c1` it was 17.3% (active). As for `CCN(CC)CCOC(=O)c1ccc(N)cc1`, the figure is -5.5%. As for `CN(C)C/C=C(/c1ccc(Br)cc1)c1cccnc1`, the figure is -9.2%. As for `O=C(O)c1ccccc1Nc1cccc(OCc2ccc3ccccc3n2)c1`, the inhibition is 70.1% (active). Consider `CCn1cc(C(=O)O)c(=O)c2cc3c(cc21)OCO3`, for which the inhibition is -7.6%. In the case of `Nc1nc(SCc2ccc([N+](=O)[O-])cc2)c2ncn([C@@H]3O[C@H](CO)[C@H](O)C3O)c2n1` (some centres undefined) it was 33.7% (active). In the case of `C=CC(N)CCC(=O)O` (centres undefined) it was -9.5%; in that of `CCC(C)N(C)C(=O)c1cc2ccccc2c(-c2ccccc2Cl)n1` (centres undefined), 14% (active).

`NCCCCNCCCN`: the inhibition was -8.3%. In the case of `Cc1scc2c1N(C(=O)CN1CCN(C)CC1)c1ccccc1NC2=O` it was 1.1% (active); in that of `Nc1nc2c(ncn2[C@@H]2O[C@H](CO)[C@@H](O)[C@@H]2O)c(=O)[nH]1`, 7.5% (active); in that of `COCCOC(=O)C1=C(C)NC(C)=C(C(=O)OC/C=C/c2ccccc2)C1c1cccc([N+](=O)[O-])c1` (centres undefined), 32.1% (active). In the case of `COc1ccc2c(c1)c(CC(=O)O)c(C)n2Cc1ccc(Cl)cc1` it was 5.8% (active); in that of `CCN(CC)c1ncnc2c1ncn2[C@@H]1O[C@H](COP(=O)(O)OP(=O)(O)C(Br)(Br)P(=O)(O)O)[C@@H](O)[C@H]1O`, -3%; in that of `Cc1cc(C(C)(C)C)cc(C)c1CC1=NCCN1`, 5% (active). As to `CCCCCCCCCCCCCCCC(=O)NCCO`, the inhibition was 8.6% (active).

`CCCCOC(=O)NS(=O)(=O)c1sc(CC(C)C)cc1-c1ccc(Cn2c(CC)nc3c(C)cc(C)nc32)cc1`: the inhibition is 15.1% (active). For the molecule `N[C@@H](Cc1c[nH]c2ccc(O)cc12)C(=O)O`, the inhibition was 45.4% (active).

In the case of `Cc1ccc(O)c(N=Nc2ccccc2)n1`, the inhibition is 30.2% (active).

On to `CCN1CCCC1CNC(=O)c1cc(S(=O)(=O)CC)c(N)cc1OC` (centres undefined), for which the inhibition was 3.7% (active). As for `Cc1cccc(-c2[nH]c(C(C)(C)C)nc2-c2ccc3nccnc3c2)n1`, the figure is -12.5%; as for `O=C(O)[C@@H]1C[C@H](C(=O)O)N1`, -18.8%; as for `Cc1cc(O)c2c(c1)C(=O)c1cc(O)cc(O)c1C2=O`, 17.7% (active).

Take `O=C(O)c1cc([N+](=O)[O-])ccc1NCCCc1ccccc1`: the inhibition is 84.4% (active). As for `CC(C)C[C@H](NC(=O)C1OC1C(=O)O)C(=O)NCCCCN=C(N)N` (some centres undefined), the inhibition was -7.9%. In the case of `CCCCCCCC/C=C\CCCCCCCC(=O)NCCc1ccc(O)c(O)c1`, the inhibition was 1.1% (active). As for `COc1cc([C@@H]2c3cc4c(cc3[C@@H](O[C@@H]3O[C@@H]5CO[C@@H](C)O[C@H]5[C@H](O)[C@H]3O)[C@H]3COC(=O)[C@H]23)OCO4)cc(OC)c1O`, the inhibition is 31.7% (active). In the case of `O=C1CC2(CCCC2)CC(=O)N1CCCCN1CCN(c2ncccn2)CC1` it was -6.6%. In the case of `NC1CCN(c2cccc(Cl)n2)CC1` it was 4.2% (active). In the case of `O=C1c2ccccc2-c2n[nH]c3cccc1c23` it was -5.6%; in that of `N=C(N)N1CCc2ccccc2C1`, 18.5% (active).

For `CNCCC(Oc1ccc(C(F)(F)F)cc1)c1ccccc1` (centres undefined), the inhibition was -9.7%.

Take `Cc1cccc(/C=C/c2ccccc2)n1`: the inhibition was 3.6% (active). Regarding `CSC(N)=NCCC[C@H](N)C(=O)O`, the inhibition is 8% (active). In the case of `COc1ccccc1N1CCN(CCCCNC(=O)c2ccc3ccccc3c2)CC1` it was 36.1% (active); in that of `O=c1n(CCCN2CCN(c3cccc(Cl)c3)CC2)nc2ccccn12`, 45.2% (active); in that of `N#Cc1cc2nc(O)c(O)nc2cc1[N+](=O)[O-]`, 69.8% (active). In the case of `COc1ccccc1OCCNCC(O)COc1cccc2[nH]c3ccccc3c12` (centres undefined) it was 11% (active). Consider `CC(C)NCC(O)c1ccc(O)c(O)c1` (centres undefined), for which the inhibition is 29% (active) and 11.6% (active). As for `NCCNS(=O)(=O)c1cccc2c(Cl)cccc12`, the figure is 0.7% (active). Regarding `COC(=O)c1c(C)[nH]c(C)c1C(=O)c1ccccc1Cc1ccccc1`, the inhibition was -0.5%.

In the case of `O=c1cc(-c2ccc(O)cc2)oc2cc(O)cc(O)c12`, the inhibition is 88.8% (active). For the molecule `CC1CN(S(=O)(=O)c2cccc3cnccc23)CCN1` (centres undefined), the inhibition was 4.9% (active). As for `Nc1nnc(-c2cccc(Cl)c2Cl)c(N)n1`, the figure is 4.9% (active); as for `C[C@H]1c2cccc(O)c2C(O)=C2C(=O)[C@]3(O)C(O)=C(C(N)=O)C(=O)[C@@H](N(C)C)[C@@H]3[C@@H](O)[C@@H]21`, 39.9% (active); as for `CCCCNc1cc(C(=O)O)cc(S(N)(=O)=O)c1Oc1ccccc1`, -9.6%. In the case of `O=c1[nH]c(=O)n([C@H]2C[C@H](O)[C@@H](CO)O2)cc1/C=C/Br` it was 11.6% (active); in that of `CC1CNCCN1S(=O)(=O)c1cccc2cnccc12` (centres undefined), 37.4% (active); in that of `Oc1cc2c(cc1O)CN(C(=S)NCCc1ccc(Cl)cc1)CCC2`, 83.2% (active). As for `O=C1C2C=CC=CC2=NC(=S)N1CCN1CCC(=C(c2ccc(F)cc2)c2ccc(F)cc2)CC1` (centres undefined), the figure is 4.1% (active). Take `OCc1cc(C(O)CNCCCCCCOCCCCc2ccccc2)ccc1O` (centres undefined): the inhibition was 34.4% (active).
